# Experimental data: PubChem BioAssay
# Activity calls are given as the source filed them.
# Assays:
# [1] = compound effects on differentiated 3T3-L1 adipocyte viability – cell-based, 3T3-L1 adipocytes, calcein-AM fluorescence, 48 h, basal, profiling panel (AID 1163); details: 3T3-L1 adipocytes viability, higher = more signal
# [2] = compound effects on hepatocellular carcinoma cell viability – HepG2, calcein-AM fluorescence, 48 h, basal, profiling panel (AID 1164); details: higher = more signal
# [3] = compound effects on multiple myeloma cell viability – MM1S, calcein-AM fluorescence, 48 h, basal, profiling panel (AID 1165); details: higher = more signal;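 further: viability of MM1S multiple myeloma cells under basal unstimulated conditions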
# [4] = calcein-AM signal in unstimulated myeloma cells – cell-based, calcein-AM fluorescence, 48 h, PK04 Diversity Set, profiling panel (AID 1166); details: RPMI8226 myeloma viability, higher = more signal;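 further: cells grown under basal conditions without added stimulus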
# [5] = JC-1 mitochondrial signal, unstimulated HepG2 cells – cell-based, JC-1 fluorescence, 24 h, 100 nL compound, profiling panel (AID 1167); details: HepG2 mitochondrial potential, higher = more signal
# [6] = JC-1 mitochondrial signal, unstimulated adipocytes – cell-based, JC-1 fluorescence, 3T3-L1 adipocytes, 24 h, 100 nL compound, profiling panel (AID 1168); details: JC-1 mitochondrial fluorescence, higher = more signal, called active from +8 up or from −8 down
# [7] = JC-1 mitochondrial signal, unstimulated myeloma cells – cell-based, JC-1 fluorescence, RPMI8226, 24 h, 100 nL compound, profiling panel (AID 1169); details: JC-1 mitochondrial potential fluorescence, higher = more signal
# [8] = JC-1 mitochondrial signal, unstimulated MM1S myeloma – cell-based, JC-1 fluorescence, 24 h, 100 nL compound, profiling panel (AID 1170); details: MM1S mitochondrial potential, higher = more signal
# [9] = resazurin metabolic signal in A549 cells – cell-based, resazurin fluorescence, 24 h, PK04 Diversity Set, profiling panel (AID 1171); details: A549 viability, higher = more signal, called active from +8 up or from −8 down
# [10] = resazurin metabolic signal in HepG2 cells – cell-based, resazurin fluorescence, 24 h, PK04 Diversity Set, profiling panel (AID 1172); details: HepG2 viability, higher = more signal
# [11] = budding yeast growth changes without added modifier – OD600, strain BY4716, 24 h, basal condition, primary screen (AID 1173); details: S. cerevisiae BY4716 growth, OD600, 24 h; higher = more signal, called active from +8 up or from −8 down
# [12] = viability profiling in MM1S myeloma cells – cell-based, resazurin fluorescence, basal, 24 h, PK04 Diversity Set, profiling panel (AID 1174); details: higher = more signal, called active from +8 up or from −8 down
# [13] = molecular target: Dihydroorotate dehydrogenase (quinone), mitochondrial (Plasmodium falciparum (isolate 3D7)) (UniProt Q08210); test: inhibition of P. falciparum DHODH – biochemical, C-terminal His tag, absorbance 600 nm, primary screen (AID 1175); details: PfDHODH enzyme, DCIP absorbance 600 nm; higher = more signal, called active from +8 up or from −8 down;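 further: recombinant parasite enzyme with a five histidine tag at its C terminus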
# Dihydroorotate dehydrogenase (quinone), mitochondrial (Plasmodium falciparum (isolate 3D7)), sequence (Q08210 whole entry, looked up): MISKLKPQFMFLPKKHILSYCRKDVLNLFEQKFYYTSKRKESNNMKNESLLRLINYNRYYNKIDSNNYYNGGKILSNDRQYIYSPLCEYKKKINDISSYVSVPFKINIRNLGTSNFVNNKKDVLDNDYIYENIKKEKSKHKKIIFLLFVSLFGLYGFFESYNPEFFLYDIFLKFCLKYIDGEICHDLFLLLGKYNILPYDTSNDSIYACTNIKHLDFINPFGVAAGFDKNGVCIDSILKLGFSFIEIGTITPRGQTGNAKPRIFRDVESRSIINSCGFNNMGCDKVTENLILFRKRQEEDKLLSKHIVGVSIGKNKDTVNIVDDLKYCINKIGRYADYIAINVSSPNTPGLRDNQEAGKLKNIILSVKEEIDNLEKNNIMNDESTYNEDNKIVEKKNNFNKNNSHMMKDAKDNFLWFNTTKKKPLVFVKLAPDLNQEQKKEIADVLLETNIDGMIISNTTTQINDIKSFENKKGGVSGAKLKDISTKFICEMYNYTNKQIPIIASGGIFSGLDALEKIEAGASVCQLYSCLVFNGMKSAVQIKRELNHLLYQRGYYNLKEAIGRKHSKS
# [14] = growth modulation of vineyard yeast isolate – strain RM11-1a, OD600, basal, 24 h, primary screen (AID 1177);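 further: cultures grown under basal conditions with no added stressor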; details: S. cerevisiae RM11-1a growth, OD600, 24 h; higher = more signal, called active from +8 up or from −8 down
# [15] = growth of efflux-deficient E. coli DRC39 – strain DRC39, OD650, 24 h, E. coli filamentation inducers, primary screen (AID 1178);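 further: growth measured as culture turbidity by optical density at 650 nm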; details: E. coli DRC39 acrAB, higher = more signal, called active from +8 up or from −8 down
# [16] = growth of efflux-deficient E. coli DRC39 – strain DRC39, OD650, 48 h, E. coli filamentation inducers, primary screen (AID 1179);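 further: screen aims at cell division blockers that make cells filament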; details: E. coli DRC39 delta-acrAB growth, higher = more signal, called active from +8 up or from −8 down
# [17] = viability profiling in RPMI8226 myeloma cells – cell-based, resazurin fluorescence, basal, 24 h, PK04 Diversity Set, profiling panel (AID 1180); details: higher = more signal;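 further: RPMI8826 multiple myeloma cell line at 5000 cells per well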
# [18] = molecular target: E3 ubiquitin-protein ligase XIAP (Homo sapiens) (UniProt P98170); test: small molecules binding XIAP protein – biophysical, small-molecule microarray, fluorescence 635 nm, primary screen (AID 1181); details: higher = more signal;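 further: score merges 667 nm emission and signal to noise over triplicate slides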
# E3 ubiquitin-protein ligase XIAP (Homo sapiens), sequence (P98170 whole entry, looked up, the tested form may be a part): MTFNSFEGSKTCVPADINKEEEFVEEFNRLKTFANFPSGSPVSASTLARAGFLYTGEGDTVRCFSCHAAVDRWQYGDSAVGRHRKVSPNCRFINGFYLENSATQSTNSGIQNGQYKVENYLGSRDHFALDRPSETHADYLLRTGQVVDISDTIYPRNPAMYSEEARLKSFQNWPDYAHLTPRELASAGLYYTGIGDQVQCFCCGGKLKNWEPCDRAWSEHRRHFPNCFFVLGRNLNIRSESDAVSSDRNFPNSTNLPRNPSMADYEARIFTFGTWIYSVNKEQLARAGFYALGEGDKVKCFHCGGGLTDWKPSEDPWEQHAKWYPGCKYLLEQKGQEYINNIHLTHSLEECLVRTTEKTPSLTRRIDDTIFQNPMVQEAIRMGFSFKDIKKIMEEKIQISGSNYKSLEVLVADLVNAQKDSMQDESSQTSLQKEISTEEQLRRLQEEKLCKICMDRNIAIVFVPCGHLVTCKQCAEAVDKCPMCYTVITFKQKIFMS
# [19] = tested on: XIP peptide (Xip251-270) binding; test: XIP fragment 251-270 binding compounds – biochemical, small-molecule microarray, fluorescence 635/667 nm, 0.1 µg/mL protein, primary screen (AID 1182); details: fluorescent protein binding, 635 nm, higher = more signal, called active from +8 up or from −8 down
# XIP peptide (Xip251-270) = test: compounds binding XIP fragment 251-270 – biochemical, small-molecule microarray, fluorescence 635/667 nm, 0.5 µg/mL protein, primary screen (AID 1183); details: fluorescence 635 nm, higher = more signal
SMILES,z-score [1],z-score [2],z-score [3],z-score [4],z-score [5],z-score [6],z-score [7],z-score [8],z-score [9],z-score [10],z-score [11],z-score [12],composite z-score [13],z-score [14],z-score [15],z-score [16],z-score [17],composite z-score [18],composite z-score [19],composite z-score (XIP peptide (Xip251-270))
COCCOC(=O)N1C(=O)[C@@]2(c3cc(C#CC4(O)CCCCCC4)ccc31)[C@H](c1ccc(O)cc1)N1[C@H](c3ccccc3)[C@H](c3ccccc3)OC(=O)[C@H]1[C@@H]2C(N)=O,1.46,0.638,-2.22,-4.23,-1.6,-0.385 (inactive),-0.735,0.246,0.928 (inactive),0.228,-1.38 (inactive),0.951 (inactive),0.194 (inactive),-0.95 (inactive),0.158 (inactive),0.155 (inactive),0.778,0.166,1.84 (inactive),0.821
COc1ccc([Si](C)(C)[C@H]2[C@H](CC(=O)N(CCO)Cc3ccccc3)O[C@@]3(C(=O)N(Cc4cccc(N5C(=O)COc6ccccc65)c4)c4ccccc43)[C@@H]2C)cc1,0.446,-0.647,-0.945,-2.66,0.502,1.2 (inactive),-0.943,-0.397,-0.899 (inactive),0.0785,0.337 (inactive),-1.48 (inactive),-0.149 (inactive),2.62 (inactive),2.07 (inactive),2.13 (inactive),-2.97,0.0727,1.65 (inactive),0.727
CCN(CC)c1ccc(N2CC=CC34O[C@@H]5C=CCOC(=O)[C@@H]5[C@H]3C(=O)N(C(CO)C(C)C)[C@@H]4C2=O)cc1 (stereo not given in full),0.471,0.121,-0.413,-0.201,0.296,0.688 (inactive),1.08,0.728,0.461 (inactive),0.492,0.0588 (inactive),0.913 (inactive),0.764 (inactive),1.24 (inactive),1.21 (inactive),1.09 (inactive),0.687,0.0139,-0.0795 (inactive),-0.51
CCCNC(=O)[C@@]1(Sc2ccc(C)cc2)CC(=O)N(Cc2cc(C(F)(F)F)cc(C(F)(F)F)c2)[C@@H]1c1ccc(CO)cc1I,0.66,1.28,-2.53,-1.3,0.848,1.18 (inactive),-0.649,-1.24,0.0086 (inactive),1.05,-5.79 (inactive),-1.68 (inactive),-0.684 (inactive),-5 (inactive),0.961 (inactive),1.4 (inactive),-1.55,-0.0925,0.459 (inactive),0.816
COc1ccc([Si](C)(C)[C@@H]2[C@@H](CC(=O)N3CCC[C@H]3CO)O[C@]3(C(=O)N(Cc4ccc(I)cc4)c4ccccc43)[C@H]2C)cc1,2.59,-2.95,-2.58,-4.35,2.47,1.67 (inactive),-1.04,-0.818,-2.59 (inactive),-1.37,-1.91 (inactive),-2.56 (inactive),0.413 (inactive),-0.289 (inactive),1.66 (inactive),0.78 (inactive),-2.59,0.0368,0.564 (inactive),0.534
C#CCOc1ccc(C[C@H]2C(=O)O[C@H](Cc3ccccc3)[C@H](/C=C/C3CC3)N2CC#C)cc1,0.892,-0.99,-1.63,-1.89,2.08,0.476 (inactive),-0.599,0.0151,1.51 (inactive),1.71,-0.783 (inactive),0.35 (inactive),0.656 (inactive),1.29 (inactive),2.66 (inactive),1.81 (inactive),0.915,-0.144,0.294 (inactive),-0.237
C[N+](C)(C)CCCC[C@@H]1NC(=O)[C@H]2C[C@@H](C(=O)NCCCCCN)[C@@H](c3cccc(OCCO)c3)N2C1=O,2.1,-0.468,-0.433,-0.649,1.31,0.0454 (inactive),-0.773,0.0601,-0.156 (inactive),-0.148,-0.26 (inactive),1.53 (inactive),-0.407 (inactive),-0.286 (inactive),0.222 (inactive),-0.0647 (inactive),0.729,-0.163,0.713 (inactive),0.608
COc1ccc([Si](C)(C)[C@H]2[C@H](CC(=O)N3Cc4ccccc4C[C@H]3CO)O[C@@]3(C(=O)N(Cc4cccc(N5C(=O)COc6ccccc65)c4)c4ccccc43)[C@@H]2C)cc1,1.8,-0.0432,-0.227,-1.19,2.09,0.335 (inactive),-1.15,0.424,-0.987 (inactive),-0.593,-0.855 (inactive),-1.11 (inactive),-0.0999 (inactive),2.03 (inactive),1.48 (inactive),-0.185 (inactive),-0.668,-0.163,1.83 (inactive),0.618
